Source: PubChem
This is a sample that favours compounds with a hit; in the whole collection about 3.4% have one here.
GAA850 FXN act = activators of GAA850 frataxin (FXN) promoter | HEK293 lucGAA850 FXN promoter luciferase reporter, 24 h; percent of 10 µM SAHA response | activation, % at 6 µM | actives 0.56% (n = 360,000);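 active = activation above the average of all compounds screened plus 3 SD, cutoff fixed separately per campaign, cut at about 7.5% in these data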;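 note: 0% = DMSO wells and 100% = 10 µM SAHA wells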
HSF1 inh = HSF1 inhibition | NIH3T3-HGL HSE-luciferase, MG132-induced, luminescence 8 h; stronger effect = lower value | activity change, negative = inhibition, % at 7.5 µM (by protocol) | actives 0.77% (n = 300,000) | AID 2098;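 active = more than half of replicate wells show activity change below -50%, luminescence cut by over half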;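 note: luciferase reports HSF-1 transcriptional activity via heat shock element; 0% = median of DMSO wells and -100% = zero luminescence signal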
SMARCA2 act = increases SMARCA2 function in MMTV reporter cells. MG213 cells, MMTV-luciferase reporter, dexamethasone, overnight. activation, % at 9.1 µM. actives 1% (n = 370,000). AID 652017; in the data active = activation above about 7.8%;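 note: 0% = vehicle wells and 100% = reference activator wells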
HSP90 inh = HSP90 refolding inhibition in rabbit reticulocyte lysate; luciferase refolding luminescence, 3 h; inhibition, % at 5.6 µM; actives 0.91% (n = 290,000);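 active = inhibition above the screen-wide mean plus 3 SD, computed separately per campaign, cut at about 16% in these data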;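 note: 0% = DMSO wells and 100% = 60 µM geldanamycin wells; inhibitors lower the luminescence because luciferase stays unfolded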
AI-2 QS modul = Vibrio harveyi AI-2 quorum sensing modulation; Vibrio harveyi JMH597 AI-2 luminescence/OD600 ratio, 9 h; stronger effect = lower value; strain lacks LuxN and CqsS sensors; 0 = neutral-control median; activity change, % at 7.5 µM; actives 0.4% (n = 300,000); in the data active = activity change below about -75%, passing the limit was not always enough;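 note: luminescence divided by OD600 gain over 9 h not by final OD600 alone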
PG9 Ab binder = PG9 antibody binding by small molecule. TR-FRET gp120-PG9 antibody binding. inhibition, % at 6.7 µM. actives 0.43% (n = 360,000); in the data active = inhibition above about 8.5%
HSP90 inh confirm = confirmation of HSP90 inhibitors; inhibition, % at 5.9 µM; AID 1846; actives 64% (n = 2,300); shares compounds with HSP90 inh; rabbit reticulocyte lysate, luciferase refolding luminescence, 3 h; in the data active = inhibition above about 18%;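 note: 0% = vehicle wells and 100% = reference inhibitor wells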
FLuc counter = firefly luciferase inhibition, HSP90 counter-screen; shares compounds with HSP90 inh; purified native firefly luciferase, luminescence; inhibition, % at 5.9 µM; actives 48% (n = 2,300);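 active = inhibition above the mean inhibition of all tested sample wells plus 3 SD, cut at about 10% in these data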;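 note: 0% = DMSO with luciferase and 100% = wells lacking luciferase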
Target sequence (P08659 whole entry, looked up): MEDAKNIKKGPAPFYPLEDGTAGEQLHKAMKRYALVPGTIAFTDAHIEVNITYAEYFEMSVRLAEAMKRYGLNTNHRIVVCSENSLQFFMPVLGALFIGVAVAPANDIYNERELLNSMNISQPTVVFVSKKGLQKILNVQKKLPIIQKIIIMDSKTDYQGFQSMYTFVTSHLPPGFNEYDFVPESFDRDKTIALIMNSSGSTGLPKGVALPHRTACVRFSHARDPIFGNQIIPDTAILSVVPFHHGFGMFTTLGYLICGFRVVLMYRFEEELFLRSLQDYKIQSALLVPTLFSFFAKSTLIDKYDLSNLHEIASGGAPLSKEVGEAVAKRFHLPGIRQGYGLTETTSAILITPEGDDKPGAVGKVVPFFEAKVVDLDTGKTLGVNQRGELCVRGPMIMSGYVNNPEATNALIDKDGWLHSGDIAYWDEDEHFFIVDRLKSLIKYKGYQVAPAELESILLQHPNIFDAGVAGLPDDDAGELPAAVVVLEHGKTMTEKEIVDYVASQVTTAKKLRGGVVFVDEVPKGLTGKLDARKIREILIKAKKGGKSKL
* = called active by the depositor; x = not tested or not shown.

SMILES	GAA850 FXN act	HSF1 inh	SMARCA2 act	HSP90 inh	AI-2 QS modul	PG9 Ab binder	HSP90 inh confirm	FLuc counter
C[C@@H]1CN([C@@H](C)CO)C(=O)CCCn2cc(nn2)CO[C@H]1CN(C)C(=O)Nc1ccc(C(F)(F)F)cc1	x	x	1.3	x	x	0.6	x	x
Cc1cccc(C(=O)O/N=C(\N)c2ccccn2)c1	-1.3	-49.1	-5.2	61.3*	22.9	-0.6	60.6*	82.6*
COc1ccc(NC(=S)NNC(=O)Cn2nc([N+](=O)[O-])cc2C)cc1	0.7	2.8	-0.8	40.7*	19.1	0.4	4.4	1.0
CC1(C)CC(NC(=O)COc2ccccc2Cl)CC(C)(C)N1	-4.9	-65.2*	-0.7	33.5*	21.5	-4.1	37.4*	45.2*
CCOc1ccc(NC(=O)N2CCC(c3nc4ccccc4[nH]3)CC2)cc1	-3.8	x	-4.1	25.5*	11.6	-3.2	-12.7	-15.8
C/C(=N\NC(=S)NCc1ccccc1)c1ccc(Cl)s1	0.6	4.4	-2.5	1.1	23.8	-1.1	x	x
COCCCNC(=S)Nc1ccc(OC(F)F)cc1C	0.6	2.7	-2.7	1.4	12.2	1.0	x	x
O=C1N=C(N2CCCC2)S/C1=C\C=C\c1ccccc1	-6.2	-75.7*	-7.5	36.4*	4.7	-3.2	55.9*	53.9*
Cc1ccc(-c2nc3ccccc3n2C)o1	5.7	10.0	1.1	7.9	6.6	-2.2	x	x
Cc1ccc(NCN2C(=O)c3ccccc3C2=O)c(C)n1	x	x	-1.7	x	x	-1.2	x	x
Cc1ccnc(NC(=O)/C=C/c2ccccc2Cl)c1	1.7	0.4	4.3	34.7*	13.2	-1.4	58.1*	46.9*
COc1ccc(CCNC(=O)c2nnn(-c3ccc4c(c3)OCCO4)c2N)cc1OC	-12.9	-76.1*	-8.2	28.8*	20.7	0.1	64.0*	66.1*
Cc1cc(C)nc(Nc2nc3ccccc3s2)n1	5.5	13.9	3.8	-1.7	16.7	0.6	x	x
CCc1nnc(NC(=O)c2ccc(OC)cc2OC)s1	-0.3	16.0	-0.2	21.3*	20.1	-2.6	46.9*	42.6*
CC1CN(C(=O)c2ccc(COc3ccc(C(C)C)cc3)o2)CC(C)O1 (stereo unspecified)	6.1	31.2	2.7	15.9	17.7	3.0	x	x
CCOC(=O)c1csc(NC(=O)c2cc3ccccc3o2)n1	1.6	12.1	-0.8	57.6*	18.9	-0.2	88.2*	-29.2
COc1ccccc1CNc1ccc2c(c1)OC[C@H](CC(C)C)NS2(=O)=O	x	x	-3.8	x	x	5.6	x	x
COc1cccc(-c2nc3ccccc3s2)c1O	6.8	39.3	3.7	17.2*	17.0	-1.1	38.4*	32.0*
O=C(Nc1ccc(N2CCOCC2)cc1)C1CCN(S(=O)(=O)Cc2ccccc2)CC1	3.4	0.2	2.4	25.3*	35.1	-0.4	0.4	-5.1
CCOc1ccc(NC(=O)Nc2nnc(CC)s2)cc1	3.1	11.9	2.0	17.6*	-14.1	-0.1	-1.8	-9.2
CC1=NN(c2ccc(C(=O)O)cc2)C(=O)/C1=C\c1ccc(OC(=O)c2cccs2)cc1	3.1	-4.0	7.1	26.4*	23.8	-2.4	4.5	17.0*
Cc1ccc(C(=O)O/N=C(\N)c2ccccn2)cc1C	-4.2	-73.9*	-5.7	61.4*	x	0.2	71.4*	84.5*
COc1ccc(N2C(=O)c3n[nH]c(C(C)C)c3C2c2ccc(C)cc2)cc1 (stereo unspecified)	x	x	0.9	x	x	0.5	x	x
COc1ccc2[nH]c(C(=O)N(C)c3ccc(F)cc3F)cc2c1	1.1	7.5	-1.4	4.4	-9.2	-1.7	x	x
O=C(COc1ccc(CO)cc1)Nc1ccc(F)cc1	-0.6	9.2	0.3	-1.7	23.3	-2.7	x	x
SMILES	GAA850 FXN act	HSF1 inh	SMARCA2 act	HSP90 inh	AI-2 QS modul	PG9 Ab binder	HSP90 inh confirm	FLuc counter
CCOC(=O)CNC(=O)c1sc(NC(=O)c2cccc(F)c2)nc1C	1.8	4.1	0.6	32.0*	26.6	-2.2	31.5*	-23.3
Cc1cc(C)cc(-c2nnc(SCc3ccc(C(=O)O)cc3)o2)c1	2.6	1.1	-3.4	5.6	47.9	2.7	x	x
Nc1n[nH]c(N)c1N=Nc1ccc(F)cc1	1.6	2.1	3.2	2.4	5.2	-3.1	x	x
Nn1c(SCC(=O)N2c3ccccc3Sc3ccc(Cl)cc32)nnc1-c1n[nH]c2c1CCC2	x	x	-3.2	x	x	x	x	x
CC(C)CNC(=O)c1cc(-c2ccc3c(c2)OCO3)on1	3.1	24.4	4.5	31.1*	-1.4	1.9	37.8*	24.2*
Cn1c(=O)c2c(-c3ccccc3)n(-c3ccccc3S)cc2n(C)c1=O	-0.9	x	-3.6	x	x	0.3	x	x
CCNC(=O)C[C@@H]1CC[C@@H]2NC[C@@H](O)COC[C@H]2O1	x	x	-2.2	x	x	-0.7	x	x
COc1ccc(C(=O)Nc2nnc(SCC(=O)NCc3ccco3)s2)c(OC)c1	-3.2	-3.6	-0.6	42.6*	3.2	-0.3	62.0*	60.3*
O=C(c1ccccc1)N1CCN(c2ncnc3c2cnn3-c2ccccc2)CC1	-2.0	2.9	-0.5	0.6	14.1	-2.5	x	x
